Data on five compounds can be found in PubChem BioAssay.

The nature of test [1]: blockers of polyQ-driven CASP3 activation – cell-based (AID 1583). Particulars: polyglutamine-induced caspase-3 activation, cell assay; stronger effect = higher value;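 tested at 10 µM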.
A short description of test [2]: yeast 75Q aggregation reduction – 75Q-TubU reporter (AID 1593). Particulars: Yeast 75Q polyglutamine aggregation reporter.
A short description of test [3]: restoration of touch response, mutant HTT neurons – whole organism, C. elegans mechanosensory neurons, N-terminal huntingtin (AID 1599). As to conditions: C. elegans polyQ-huntingtin mechanosensory neurons, stronger effect = higher value.
Test [4] is described as follows: blockers of cytochrome c efflux from mitochondria – biochemical, purified mitochondria (AID 1603).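 Note: mouse liver mitochondria challenged with calcium chloride; signal normalized to the plate average as 100%.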 Particulars: stronger effect = lower value.
A short description of test [5]: polyglutamine aggregate formation blockers (AID 1604). Particulars: polyglutamine-induced protein aggregation inhibition assay; stronger effect = higher value; tested at 2.5 µM.
A short description of test [6]: glutamate transport activators, MN-1 cells, MN-1 cell line (AID 1612).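 Note: tested at 1 µM final; 0% = mean of DMSO vehicle wells on each plate; positive means more glutamate uptake than control and negative means less.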 Particulars: MN-1 motor neuron cells, stronger effect = higher value.
The nature of test [7]: GFP-Q80 aggregate reduction, neuronal-like cells, cell-based, NGF-treated PC12, GFPQ80 (AID 1614).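 Note: lower means fewer inclusions and 0 means no inclusions at all.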 Particulars: PC12 NGF-treated GFP-polyQ80 inclusion reduction.
Test [8] in a line: 75Q-TubH aggregate inhibition, S. cerevisiae, yeast (AID 1616). Particulars: S. cerevisiae 75Q-TubH polyglutamine aggregation suppression; stronger effect = higher value.
The nature of test [9]: P. berghei load reduction in hepatocytes – cell-based, HepG2, luciferase luminescence, HepG2 viability, primary screen (AID 624349).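 Note: 100% = mean of DMSO negative control wells on the same plate.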 As to conditions: P. berghei liver stage in HepG2, luciferase luminescence, concentration not given here; parasite load remaining: stronger effect = lower value; viability: measured here: HepG2 viability without parasites.
Test [10] can be described thus: EMT-state selective cytotoxicity in co-culture – imaging, PC-3E GFP, TEM4-18 mCherry, primary screen (AID 1345086;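 active = compounds killing one labelled cell type while sparing the other, by normalised counts and ratio limits, not self-fluorescent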;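 for all read-outs here: cells exposed to compound for 72 h before imaging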;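 for red/green cell ratio (normalised): normalised mesenchymal count divided by normalised epithelial count so high means epithelial killing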). As to conditions: PC-3E GFP / TEM4-18 mCherry co-culture, imaging cell counts, at 1 µM; for red/green cell ratio (normalised): actives lie on both sides, counts scaled to control wells, 1 = unselective.
The nature of test [11]: viability loss with induced miR-34 in A549 – imaging, A549 dox-inducible miR-34, nuclei and caspase counts, primary screen (AID 1347080;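 active = compounds whose cell count with miR-34 switched on is under 0.7 times the count with it off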). Particulars: A549 miR-34 inducible, Hoechst nuclei count, 48 h.
[12] abbreviates: measured here: epithelial PC-3E GFP cell survival.
Setting [13] is: measured here: mesenchymal TEM4-18 mCherry cell survival.
The mark [14] stands for this setting: stronger effect = lower value, cell number ratio, induced over uninduced.
Setting [15] is: measured here: relative caspase fold change +Dox/-Dox.
The mark [16] stands for this setting: measured here: total cells with miR-34 induction, stronger effect = lower value.
Where [17] appears, read: measured here: total cells without miR-34 induction.

Values joined by “and” are separate entries in the source; they are usually repeats but may differ in a detail not shown here. Equal entries are not always repeated. For some of these results: Entries with a potency or affinity are not part of this list. Active and inactive are the calls of the source. Cut-off read from the data, not from the text of the source, unless noted: active = parasite load remaining mostly below about 12% (no sharp cut-off); inactive = mostly above about 10%.

With `CO[C@@H]1[C@@H](O[C@@H]2O[C@H](C)[C@@H](O[C@H]3C[C@@](C)(O)[C@H](O)[C@H](C)O3)[C@H](N(C)C)[C@H]2O)[C@@H](CC=O)C[C@@H](C)[C@@H](O[C@H]2CC[C@H](N(C)C)[C@@H](C)O2)/C=C/C=C/C[C@H](C)OC(=O)C[C@H]1O`, the inhibition (as a rule, the change of the read-out against control, counted positive when it falls) in test [1] came out at 7.63%. The score in test [2] amounted to 1.61. Besides, the rescue above control in test [3] turned out to be 24.9. Besides, the cytochrome c release ratio in [4] came to 1.41. Further, in test [5], the inhibition of aggregation amounted to 50.8%. Besides, the glutamate uptake change in test [6] is -5.09%. The compound also came in with an inclusion score in [7] of 2. Further, in [8], the aggregation suppression score came out at 1.01. Also, the parasite load remaining in test [9] is 143% (inactive) and 69.7% (inactive). Further, the viability (commonly a read-out of living cells in per cent, often relative to untreated cells) in [9] is 83.9% and 197%. The red/green cell ratio (normalised) in [10] is 0.86 (inactive). Besides, the normalised cell number in test [10] (setting [12]) was found to be 1.23; in test [10] (setting [13]) it was 1.05. For the same compound, the fold change in test [11] (setting [14]) is 0.795 (inactive); in test [11] (setting [15]), 4.68. Also, the values for the cell count in [11] (setting [16]) and in test [11] (setting [17]) were 10300 and 12900, respectively.

For `CC(=O)O[C@]1(C(C)=O)CCC2C3C=C(Cl)C4=CC(=O)[C@@H]5C[C@@H]5[C@]4(C)C3CC[C@@]21C` (stereo not given in full), the inhibition in [1] amounted to 22.9%. Moreover, the score in [2] is 0.66. The same compound returned a rescue above control in test [3] of -6.61. Also, in [4], the cytochrome c release ratio came to 1.14. The same compound registered an inhibition of aggregation in [5] of 61%. In [6], the glutamate uptake change worked out at 14.6%. In [7], this compound returned an inclusion score of 1. For the same compound, the aggregation suppression score in test [8] was determined as 0.413. In test [9], the parasite load remaining was 90.2% (inactive) and 39.4% (inactive). For the same compound, the viability in test [9] is 70.9% and 86.5%. Further, the red/green cell ratio (normalised) in [10] is 0.81 (inactive). The normalised cell number in test [10] (setting [12]) came to 1.12; in test [10] (setting [13]) it was 0.91. The figures for the fold change in test [11] (setting [14]) and in [11] (setting [15]) were 0.907 (inactive) and 1.85, respectively. In addition, the cell count in test [11] (setting [16]) worked out at 11200; in test [11] (setting [17]) it was 12400.

As to `CC12CCC(=O)C=C1CCC1C2[C@@H](O)CC2(C)C1CC[C@]2(O)C(=O)COP(=O)(O)O` (stereo not given in full), the inhibition in [1] is -6.16%. In [2], this compound showed a score of 1.65. The compound further came in with a rescue above control in test [3] of -3.35. Moreover, the cytochrome c release ratio in test [4] is 1.1. Moreover, the inhibition of aggregation in [5] worked out at 44.7%. Also, in test [6], the glutamate uptake change was found to be 26.3%. The inclusion score in test [7] was 2. In test [8], this compound gave an aggregation suppression score of 1.46. Besides, in test [9], the parasite load remaining is 75.6% (inactive). Moreover, the viability in test [9] stood at 91.2%. Further, the red/green cell ratio (normalised) in [10] is 0.95 (inactive). Besides, the normalised cell number in [10] (setting [12]) came out at 1.05; in test [10] (setting [13]) it was 0.99. For the same compound, the results for the fold change in test [11] (setting [14]) and in [11] (setting [15]) were 0.789 (inactive) and 1.68, respectively. Moreover, the cell count in test [11] (setting [16]) is 7430; in test [11] (setting [17]), 9410.

Consider `O=c1[nH]c(=O)n(C2C[C@@H](O)[C@@H](CO)O2)cc1F` (stereo not given in full), for which the inhibition in test [1] is -9.47%. The same compound returned a score in test [2] of 1.23. For the same compound, the rescue above control in test [3] is -12.2. Further, in test [4], the cytochrome c release ratio amounted to 0.97. For the same compound, in test [5], the inhibition of aggregation amounted to 28.2%. The glutamate uptake change in test [6] stood at 1.59%. The inclusion score in [7] was 2. Besides, the aggregation suppression score in test [8] was found to be 1.24. Also, in [9], the parasite load remaining is 79.5% (inactive) and 36% (inactive). For the same compound, in test [9], the viability was 108%. The red/green cell ratio (normalised) in test [10] is 0.79 (inactive). Besides, the normalised cell number in test [10] (setting [12]) was 0.79; in test [10] (setting [13]), 0.62. Besides, the fold change is 1.13 (inactive) in [11] (setting [14]) and 1.5 in test [11] (setting [15]). The cell count in test [11] (setting [16]) worked out at 4220; in test [11] (setting [17]), 3730.

For the compound `CCC(=O)OCC(=O)C1(OC(=O)CC)C(C)CC2C3CCC4=CC(=O)C=CC4(C)C3(Cl)C(O)CC21C` (stereo not given), in [1], the inhibition is -26%. This compound registered a score in [2] of 0.15. Moreover, in test [3], the rescue above control was -4.19. Besides, the cytochrome c release ratio in test [4] turned out to be 1.11. In test [5], the inhibition of aggregation stood at 41.7%. Besides, in [6], the glutamate uptake change was found to be 23.7%. The same compound yielded an inclusion score in test [7] of 2. Besides, the aggregation suppression score in [8] was found to be 1.25. In test [9], the parasite load remaining was 142% (inactive) and 79.4% (inactive). In addition, the viability in test [9] was 78.6% and 97.5%. Also, in test [10], the red/green cell ratio (normalised) was 1.47 (inactive). In addition, the normalised cell number in [10] (setting [12]) came to 0.88; in test [10] (setting [13]), 1.29. Further, the results for the fold change in test [11] (setting [14]) and in test [11] (setting [15]) were 0.749 (inactive) and 1.52, respectively. Further, the values for the cell count in [11] (setting [16]) and in [11] (setting [17]) were 6530 and 8720, respectively.
